This is one part of a sample in which the strongest signals are shown more often than they occur.

What all share (experiment): glycan array binding signal (z-score within array); higher = stronger binding
Holding throughout (conditions): glycan notation: IUPAC condensed, linker removed

Assay [1] addresses Fuc(a1-2)Gal(b1-3)GlcNAc(b1-3)[Gal(b1-4)GlcNAc(b1-6)]Gal(b1-4)Glc. The procedure, abridged: (§1)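 The Consortium for Functional Glycomics database supplied 3228 glycan arrays, of which those lacking an available protein sequence were dropped. The binding signal, a within-array Z-score, was averaged across arrays of the same protein sequence and across linkers. Negative scores can be read as non-binding.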

The target in assay [2] is Fuc(a1-2)Gal(b1-3)GlcNAc(b1-3)[Neu5Ac(a2-6)Gal(b1-4)GlcNAc(b1-6)]Gal(b1-4)Glc. An outline of the steps: as §1
Assay [3] has as its target Fuc(a1-2)Gal(b1-4)Glc. The procedure, abridged: as §1
Assay [4] concerns the target Fuc(a1-2)Gal(b1-4)GlcNAc(b1-3)Gal(b1-4)GlcNAc(b1-3)Gal(b1-4)GlcNAc. An outline of the steps:
as §1

Assay [5] has as its target Fuc(a1-2)[Gal(a1-3)]Gal. An outline of the steps: as §1
Assay [6] has as its target Fuc(a1-2)[Gal(a1-3)]Gal(b1-3)GlcNAc(b1-6)GalNAc. The procedure, abridged:
as §1

The target of assay [7] is Fuc(a1-2)[Gal(a1-3)]Gal(b1-4)GlcNAc(b1-6)GalNAc. The procedure, abridged: as §1
The target of assay [8] is Fuc(a1-2)[GalNAc(a1-3)]Gal(b1-3)GlcNAc(b1-2)Man(a1-3)[Fuc(a1-2)[GalNAc(a1-3)]Gal(b1-3)GlcNAc(b1-2)Man(a1-6)]Man(b1-4)GlcNAc(b1-4)[Fuc(a1-6)]GlcNAc. The procedure, abridged:
as §1

For assay [9], the target named is Fuc(a1-2)[GalNAc(a1-3)]Gal(b1-4)GlcNAc(b1-3)[Fuc(a1-2)[GalNAc(a1-3)]Gal(b1-4)GlcNAc(b1-6)]GalNAc. An outline of the steps:
as §1

In assay [10] the target is Fuc(a1-3)[GalNAc(b1-4)]GlcNAc. The procedure, abridged: as §1
Assay [11] addresses Fuc(a1-4)GlcNAc. The procedure, abridged:
as §1

For assay [12], the target named is Gal(a1-3)Gal(b1-4)GlcNAc. An outline of the steps: as §1
Assay [13] addresses Gal(a1-3)[Gal(a1-4)]Gal(b1-4)GlcNAc. An outline of the steps: as §1
Assay [14] has as its target Gal(b1-3)GlcNAc(b1-3)Gal(b1-4)Glc. An outline of the steps: as §1
Assay [15] deals with Gal(b1-3)GlcNAc(b1-3)Gal(b1-4)[Fuc(a1-3)]GlcNAc. An outline of the steps: as §1
Assay [16] concerns the target Gal(b1-3)[Fuc(a1-4)]GlcNAc(b1-2)Man. The procedure, abridged:
as §1

The target in assay [17] is Gal(b1-3)[GlcNAc(b1-6)]GalNAc. The procedure, abridged: as §1
The target in assay [18] is Gal(b1-4)GalNAc(a1-3)[Fuc(a1-2)]Gal(b1-4)GlcNAc. An outline of the steps: as §1
The target of assay [19] is Gal(b1-4)GlcNAc(b1-2)Man(a1-3)[GlcNAc(b1-4)][Gal(b1-4)GlcNAc(b1-2)Man(a1-6)]Man(b1-4)GlcNAc(b1-4)GlcNAc. The procedure, abridged: as §1
Assay [20] deals with Gal(b1-4)GlcNAc(b1-3)Gal(b1-4)GlcNAc(b1-3)Gal(b1-4)GlcNAc(b1-3)Gal(b1-4)GlcNAc(b1-3)Gal(b1-4)GlcNAc(b1-2)[Gal(b1-4)GlcNAc(b1-3)Gal(b1-4)GlcNAc(b1-3)Gal(b1-4)GlcNAc(b1-3)Gal(b1-4)GlcNAc(b1-3)Gal(b1-4)GlcNAc(b1-6)]Man(a1-6)[Gal(b1-4)GlcNAc(b1-3)Gal(b1-4)GlcNAc(b1-3)Gal(b1-4)GlcNAc(b1-3)Gal(b1-4)GlcNAc(b1-3)Gal(b1-4)GlcNAc(b1-2)Man(a1-3)]Man(b1-4)GlcNAc(b1-4)[Fuc(a1-6)]GlcNAc. The procedure, abridged: as §1

Assay [21] deals with Gal(b1-4)GlcNAc(b1-3)Gal(b1-4)GlcNAc(b1-6)[Gal(b1-3)]GalNAc. The procedure, abridged: as §1
Assay [22] concerns the target Gal3S4S(b1-4)GlcNAc. The procedure, abridged: as §1
Assay [23] concerns the target Gal3S6S(b1-4)GlcNAc. An outline of the steps:
as §1

B1: SP8524D-bot-399-27-399 (Bacteroides ovatus) (protein)
chain: DAKYDTLDTHAYIEEALSSTSQKVTVQATGESFTTLNVHLSNLSSTDNHYKLVTDQSVLDTYNHINGTGYIMLPKDYYTLPETITVKAGQYAADALSIALKAFSQEMMKSGESYALPVKLVLQDGSISPMENTGTFVILAESIIEFSAPMFVGAPSLKANKFTESPETYSQYTIEVRFQVANTADRDRAVFKNGGDDANFILLRFEDPQSDNENYKAHSLVQIVGRNRLYLNPSNSFKPNEWQHLALVCDGSNYRLYINGVDSGVLSIPTGATTFSDVNWFCLGDDSYSRWGNCKILMSEARIWSVVRSASQIQNNMTQVSPKSVGLEAYWRFNEGQGNVFEDATGKGHTLTTSATPTWIDGILSTDKSTEWK
Consider B1, for which the “glycan array binding signal (z-score)” value is -0.119 in [1]; -0.348 in [2]; -0.082 in assay [3]; -0.049 in [4]; 1.34 in assay [5]; -0.387 in [6]. Also, the “glycan array binding signal (z-score)” value in assay [7] is -0.255; in [8], -0.246; in assay [9], -0.238; in assay [10] it was 1.02; in [11], 6.02; in [12], -0.463. The “glycan array binding signal (z-score)” value in assay [13] was 3.56; in [14] it was -0.359; in assay [15], -0.174; in [16], 0.35; in [17], -0.01; in assay [18], 0.229. Further, the “glycan array binding signal (z-score)” value in [19] was -0.382; in assay [20] it was 1.02; in assay [21] it was 0.317; in assay [22] it was -0.075; in assay [23], 0.506.
